This note sets out measurements from PubChem BioAssay (NCI).

Each structure is given as a SMILES string. The panel holds about 83,000 compounds, 20% with a hit somewhere; the sample as a whole holds those more often.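 48-hour exposure, single concentration, 96-well plates; percent growth endpoint where 0 means no net growth. Active: below 10.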 A number with no mark means an inactive call. The source made the active and inactive calls.

What all share (assay): NCI-60 one-dose screen, 48 h (100 = growth as untreated, 0 = no growth, -100 = all killed)
Holding throughout (settings): 10 µM unless noted

The test system of test [1] is NCI-H23 lung.
The subject of test [2] is NCI-H226 lung.
The subject of test [3] is NCI-H322M lung.
Test [4] concerns HOP-62 NSCLC.
Test [5] has as its system NCI-H460 lung.
Test [6] has as its system A549/ATCC NSCLC.
The test system of test [7] is 786-0 renal.
For test [8], the system named is COLO 205 colon.
The test system of test [9] is DU-145 prostate.
Test [10] deals with K-562 leukemia.
In test [11] the test system is MALME-3M melanoma.
Test [12] has as its system MDA-MB-231 breast.
The test system of test [13] is RXF 393 renal.
Test [14] has as its system SF-268 CNS.
The subject of test [15] is SF-295 CNS.
The test system of test [16] is SF-539 CNS.
Test [17] has as its system UACC-257 melanoma.
Test [18] deals with M14 melanoma.

Take `CC(=O)c1ccc2c(c1)c1ccccc1n2C`: the growth is 94.1% in [1]; 84.2% in test [2]; 86.2% in test [3]; 83.2% in test [4]; 98.5% in test [5]; 96.9% in test [6]. The growth is 96.6% in test [7]; 99.8% in test [8]; 104% in test [9]; 86.7% in test [10]; 105% in test [11]; 102% in test [12]. In addition, the growth in [13] was 94.7%; in [14], 101%; in test [15] it was 85.8%; in [16], 108%; in test [17] it was 104%; in [18] it was 106%.

As to `COc1cc(-c2nn(-c3ccc(NC(=O)Nc4ccc(Cl)c(C(F)(F)F)c4)cc3)cc2-c2ccncc2)ccc1Cl`, the growth in [1] was 2.97% (active); in test [2], 17.9%; in [3], 39%; in [4] it was 8.98% (active); in test [5] it was -51.7% (active); in [6], 11.9%. Further, the growth in test [7] is -52.3% (active); in [8] it was -94% (active); in [9], 34%; in test [10], 13.2%; in [11], 12.1%; in test [12], 7.76% (active). Further, the growth is -30.2% (active) in [13]; 21.7% in test [14]; -7.8% (active) in test [15]; 14.7% in [16]; -3.17% (active) in test [17]; 1.7% (active) in test [18].

Consider `CC(O)CN(CC(C)O)N(CC(C)O)CC(C)O` (centres undefined), for which the growth in [1] is 108%; in test [2] it was 97.5%; in test [3], 107%; in test [4] it was 101%; in test [5] it was 106%; in test [6], 95.5%. Also, the growth is 99.5% in test [7]; 109% in test [8]; 111% in test [9]; 108% in test [10]; 108% in test [11]; 105% in [12]. The growth in test [13] is 105%; in test [14] it was 110%; in test [15], 101%; in test [16], 105%; in [17] it was 90.5%; in test [18], 100%.

For the molecule `O=Nc1ccc(O)c2ccccc12`, the growth in test [1] was -9.22% (active); in [2], 101%; in [3] it was 106%; in test [4] it was 38.4%; in [5] it was 96.7%; in test [6], 41.6%. Further, the growth is 77.7% in test [7]; 21.9% in test [8]; 56.7% in test [9]; 12.1% in [10]; -58.5% (active) in test [11]; 52.5% in test [12]. For the same molecule, the growth in [13] is 10.9%; in test [14], 10.5%; in test [15], 62.9%; in [16] it was 0.651% (active); in test [17] it was -68.5% (active); in test [18] it was -10.8% (active).

`CCCC[N+](C)(N)CCCC`: the growth was 112% in test [1]; 105% in test [2]; 103% in test [3]; 97.6% in [4]; 102% in test [5]; 103% in test [6]. Also, the growth in test [7] is 97.1%; in [8], 122%; in [9], 111%; in [10] it was 103%; in [11], 107%; in test [12] it was 108%. Further, the growth was 115% in [13]; 112% in [14]; 94.5% in test [15]; 101% in [16]; 106% in test [17]; 100% in [18].

`N#Cc1ccc(OCc2nc(N)nc(N)c2-c2ccc(Cl)c(Cl)c2)cc1`: the growth in test [1] was 36.3%; in test [2], 45.8%; in test [3] it was 40.6%; in [4], 9.96% (active); in test [5] it was 14.1%; in test [6], 7.74% (active). Besides, the growth in [7] was 25.8%; in [8], 45.5%; in test [9], 34.3%; in [10], 12.6%; in test [11], 49.5%; in test [12], 50.7%. The growth in test [13] is 46%; in test [14], 33.6%; in test [15] it was 3.74% (active); in test [16], 22.7%; in [17] it was 22.8%; in [18] it was 27.6%.

As to `CC(=O)Nc1nc(C)c(C(=O)N/N=C/N2CCCCC2)s1`, the growth in test [1] is 108%; in test [2] it was 103%; in [3], 123%; in test [4] it was -100% (active); in test [5], 110%; in test [6], 104%. In addition, the growth was 114% in [7]; 114% in [8]; 137% in [9]; 137% in test [10]; 119% in test [11]; 111% in test [12]. Besides, the growth in [13] was 112%; in [14] it was 111%; in test [15] it was 127%; in test [16] it was 99.3%; in test [17], 120%; in [18] it was 111%.

Regarding `O=C(O)CS(=O)c1ccc(Cl)cc1` (centres undefined), the growth in test [1] was 106%; in [2] it was 103%; in [3], 87.7%; in test [4] it was 101%; in test [5], 104%; in test [6] it was 103%. In addition, the growth in test [7] was 95.7%; in test [8], 107%; in test [9] it was 109%; in test [10], 81.8%; in test [11], 99.8%; in test [12], 118%. The growth in test [13] was 103%; in test [14], 109%; in [15] it was 94.9%; in test [16], 106%; in test [17] it was 99.3%; in test [18] it was 102%.
